# Bioassay records deposited in PubChem BioAssay by Broad Institute.
# FGF22 binding = binders of human FGF22 protein, primary screen, FGF22 synaptogenesis inhibitor project, biophysical, thermal shift, single point; recombinant FGF22 thermal shift, SYPRO orange fluorescence; percent of sucrose octasulfate shift, DMSO zero; AID 651658, 2012; Fibroblast growth factor 22 (Homo sapiens), Q9HCT0; actives 1.5% (n = 340,000); activity (Tm shift, normalised), % at 9.99 µM;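 active = mean Tm shift, scaled 0 neutral to 100 positive control, at about 1.3% or above, every replicate too, limit read from the data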
# ERAP1 inh = human ERAP1 aminopeptidase inhibitors, primary screen, biochemical, single point, plate reader. inhibition, % at 10.7 µM. recombinant ERAP1, Leu-AMC fluorescence, 60 min. actives 0.15% (n = 340,000). Endoplasmic reticulum aminopeptidase 1 (Homo sapiens), Q9NZ08;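 active = mean replicate inhibition of at least 30%, or all replicates individually reaching that 30% level; inactive = mean below 30% and not every replicate reaching it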;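 note: 0% = neutral control wells and 100% = L-leucinethiol positive control wells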
# Target sequence (Q9NZ08 whole entry, looked up): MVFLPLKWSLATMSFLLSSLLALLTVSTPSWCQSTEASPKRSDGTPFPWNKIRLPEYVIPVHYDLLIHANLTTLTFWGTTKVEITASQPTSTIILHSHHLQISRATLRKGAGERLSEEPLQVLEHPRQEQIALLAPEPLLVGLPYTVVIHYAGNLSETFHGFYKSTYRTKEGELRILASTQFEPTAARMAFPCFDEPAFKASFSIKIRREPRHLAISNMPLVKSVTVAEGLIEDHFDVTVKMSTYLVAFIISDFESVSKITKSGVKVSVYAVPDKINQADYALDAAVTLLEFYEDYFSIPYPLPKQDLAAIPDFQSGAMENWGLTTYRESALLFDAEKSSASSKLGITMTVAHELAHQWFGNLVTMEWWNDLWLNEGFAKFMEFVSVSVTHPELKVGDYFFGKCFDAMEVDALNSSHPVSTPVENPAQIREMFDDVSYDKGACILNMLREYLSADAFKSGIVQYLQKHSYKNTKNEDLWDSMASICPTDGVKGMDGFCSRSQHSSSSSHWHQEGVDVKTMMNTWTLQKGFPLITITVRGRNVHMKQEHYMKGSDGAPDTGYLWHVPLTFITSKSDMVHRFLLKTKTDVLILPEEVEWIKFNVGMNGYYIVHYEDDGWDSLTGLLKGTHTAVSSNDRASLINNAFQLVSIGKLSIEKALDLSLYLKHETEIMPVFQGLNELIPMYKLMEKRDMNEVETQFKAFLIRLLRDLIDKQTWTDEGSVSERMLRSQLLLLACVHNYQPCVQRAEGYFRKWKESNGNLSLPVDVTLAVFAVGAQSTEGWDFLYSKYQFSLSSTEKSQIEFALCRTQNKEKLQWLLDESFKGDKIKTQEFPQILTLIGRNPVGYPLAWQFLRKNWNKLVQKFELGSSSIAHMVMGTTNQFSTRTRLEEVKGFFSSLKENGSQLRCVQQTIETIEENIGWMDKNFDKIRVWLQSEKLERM
# Casp6 inh = human caspase-6 inhibitors, primary screen, biochemical, VEID-R110 fluorescence, single point, set 2; actives 0.53% (n = 350,000); inhibition, % at 12.5 µM; P55212; purified caspase-6, Z-VEID-R110 cleavage fluorescence;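 active = mean inhibition across replicates at least about 35%, with every replicate also reaching that limit, limit read from the data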;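 note: 0% = median of neutral control wells and 100% = no fluorescence left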
# SIRT5 inh = SIRT5 desuccinylase inhibitors, primary screen, biochemical, fluorescence imaging, single point, set 5. actives 1.1% (n = 330,000). inhibition, % at 15 µM. Purified SirT5, succinyl-peptide AMC, trypsin-coupled fluorescence. NAD-dependent protein deacylase sirtuin-5, mitochondrial (Homo sapiens), Q9NXA8. AID 652115, 2013; in the data active = inhibition above about 15%
# Numbers without * were called inactive; / = not tested or not shown; ! = a repeat was not active. Most compounds without a hit are left out; they make up all but 3.1% or so of the library.
SMILES,FGF22 binding,ERAP1 inh,Casp6 inh,SIRT5 inh
CC(C)(C)NC(=O)C(=O)NN=C1CCCCCCCCCCC1,0.3,1.0,60.4*,-1.1
CCCC#Cc1ccc2c(c1)O[C@H](CN(C)Cc1ccncc1)[C@H](C)CN([C@@H](C)CO)S2(=O)=O,-0.3,-2.4,-3.9,0.1
O=C(C[C@H]1C[C@H]2c3cc(NC(=O)Nc4ccc(C(F)(F)F)cc4)ccc3O[C@H]2[C@H](CO)O1)NCc1ccccn1,-0.2,0.8,6.6,-0.3
COc1cccc(NC(=S)/C(=C(\[O-])c2ccc([N+](=O)[O-])cc2)[n+]2ccccc2)c1,43.4*,-4.2,-0.2,-5.6
CCOc1cc(N2CCOCC2)c(OCC)cc1NC(=S)NCCCOC,43.0*,0.5,3.0,0.1
O=C(c1ccc(F)cc1)N1CC(=O)N2[C@H](C1)[C@@H](c1ccc(C#Cc3ccc(F)cc3)cc1)[C@@H]2CO,/,-1.5,-1.4,-4.0
Cc1ccnc(NC(=O)CN2C(=O)NC(C)(c3ccc4ccccc4c3)C2=O)c1 (stereo not given),-0.5,-1.6,-51.0,-6.8
COc1ccc(-c2c[n+]3c(n2-c2c(C)n(C)n(-c4ccccc4)c2=O)CCCCC3)cc1,43.1*,-1.0,-3.4,-2.3
CNC[C@@H]1Oc2ccc(NC(=O)C3CC3)cc2C(=O)N([C@H](C)CO)C[C@H]1C,0.0,0.2,1.4,/
CCOC(=O)C1CCCN(C(=O)/C=C/c2ccc(Cl)cc2)C1 (stereo not given),-0.2,-1.7,0.6,-0.9
CCN1[C@@H]2Cn3c(ccc(-c4ccncc4)c3=O)[C@H]1[C@@H](C(=O)NCc1ccccc1)[C@@H]2CO,-0.1,-0.6,0.9,-4.4
C[C@@H]1CN([C@@H](C)CO)C(=O)c2cc(NS(C)(=O)=O)ccc2O[C@@H](C)CCCCO[C@H]1CN(C)S(=O)(=O)c1ccc(F)cc1,0.1,3.0,1.8,1.9
COc1cc(C(=O)Nc2cccc(-c3nnc(-c4ccco4)o3)c2)ccc1OC(C)=O,44.0*,1.0,-1.9,-1.1
Clc1ccc(Nc2nc(N3CCOCC3)nc(N3CCOCC3)n2)cc1Cl,0.1,-2.8,-0.4,-3.1
C[C@H](CO)N1C[C@H](C)[C@@H](CN(C)C(=O)Nc2ccc(C(F)(F)F)cc2)OCCCC[C@H](C)Oc2ccc(NC(=O)C3CCCCC3)cc2C1=O,-0.3,0.3,-2.1,4.9
CO/N=C/C(C(C)=O)C(=O)Nc1ccc(Cl)cc1Cl (stereo not given),43.1*,0.2,1.3,0.2
c1ccc(C[C@H]2CN=C(Nc3ccccc3)N2CC2CCCC2)cc1,-0.4,/,-2.4,20.8*
C[C@H](CO)N1C[C@H](C)[C@@H](CN(C)CC2CCCCC2)OCCCC[C@H](C)Oc2ccc(NC(=O)C3CCCCC3)cc2C1=O,-0.3,0.9,0.9,-5.7
CO[C@H](CN(C)C(=O)c1ccc2c(c1)OCO2)[C@H](C)CN([C@H](C)CO)S(=O)(=O)c1ccccc1,-0.1,0.8,2.0,26.8*
COc1ccc(NC(=O)Nc2ccc3c(c2)C(=O)N([C@H](C)CO)C[C@H](C)[C@@H](CN(C)Cc2ccc4c(c2)OCO4)O3)cc1,0.0,-1.1,1.1,16.3*
CN1c2ccc(-c3ccccc3)cc2[C@@H]2[C@@H](CCN2C(=O)Cc2cccnc2)[C@H]1CO,-0.2,-1.9,-3.7,1.8
COc1ccc(NC(=O)Nc2ccc3c(c2)CC(=O)N([C@H](C)CO)C[C@H](C)[C@@H](CN(C)Cc2ccc(C(=O)O)cc2)O3)cc1,-0.3,0.7,0.2,-0.5
O=C(CCCCC(=O)OC1CCCCC1)OC1CCCCC1,43.2*,-2.2,-2.3,/
COc1ccc(C#Cc2ccc([C@H]3[C@@H](CO)N4C(=O)CN(C(C)=O)C[C@H]34)cc2)cc1,/,/,/,26.3*
CN(C)c1ccc2c(c1)[C@@H]1C[C@@H](CC(=O)N3CCOCC3)O[C@@H](CO)[C@@H]1O2,-0.5,-4.5,54.7*,2.0
SMILES,FGF22 binding,ERAP1 inh,Casp6 inh,SIRT5 inh
COc1ccc(Nc2nc(N3CCCC3)nc(N3CCOCC3)n2)cc1,0.1,-1.0,1.7,0.8
CC1(C)CC2CC(C)(CN2C(=O)c2ccc([N+](=O)[O-])cc2)C1 (stereo not given),0.2,4.1,7.9,21.2*
O=C(O)/C(=C/c1ccc(Cl)c([N+](=O)[O-])c1)c1ccc(S(=O)(=O)N2CCCCC2)s1,0.4,8.0,32.3,10.2
O=C(C[C@H]1CC[C@H]2[C@@H](COC[C@@H](O)CN2S(=O)(=O)c2cccc(Cl)c2)O1)Nc1ccc(-c2ccccc2)cc1,/,1.5,0.5,19.3*
C[C@H]1CN([C@@H](C)CO)C(=O)c2cccc(NC(=O)c3ccc(-c4nccs4)cc3)c2O[C@@H]1CN(C)Cc1ccc(C(=O)O)cc1,0.5,0.0,-7.0,3.3
O=C(c1ccccc1NS(=O)(=O)c1cccc2cccnc12)N1CCOCC1,43.4*,-0.2,-0.8,-1.4
C[C@@H]1CN([C@H](C)CO)S(=O)(=O)c2ccc(-c3cccnc3)cc2O[C@H]1CN(C)C(=O)C1CCCCC1,0.0,-2.2,2.3,-1.3
N[C@@H](Cc1cc(I)c(O)c(I)c1)C(=O)O,0.1,-0.5,44.0*,32.9*
N#Cc1nc(-c2ccccc2)oc1NCCCn1ccnc1,43.1*,3.4,-3.0,-20.1
COC(=O)c1cc(C)nc2c1C(=O)C(=O)C=C2N1CCOCC1,-1.1,-0.3,82.7*,5.6
COc1ccc2c3c([nH]c2c1)[C@@H](CO)N(C(=O)c1cccc(F)c1)CC31CCN(S(=O)(=O)c2cccs2)CC1,0.0,/,/,-2.3
CCCCCCCCN1[C@@H](CC(=O)O)c2cc(C(F)(F)F)ccc2S1(=O)=O,-0.2,1.8,5.2,40.1*
COc1cc2nc3n(c(=O)c2cc1OC)-c1cc2ccccc2cc1C(=O)NC3CC(C)C (stereo not given),43.4*,2.2,2.5,/
O=C(COC(=O)CSCc1ccccc1)NCc1ccccc1,43.4*,-8.7,-0.9,-1.3
CC(C)CCn1c(=O)c2ccccc2n2c(CCC(=O)NCC3CCCO3)nnc12 (stereo not given),-0.2,2.5,38.4*,10.6
C[C@@H]1CN([C@@H](C)CO)C(=O)c2cccc(NC(=O)c3cnccn3)c2O[C@@H]1CN(C)S(=O)(=O)c1cccs1,0.0,-0.3,-3.5,-3.8
CO[C@H]1CN(C)C(=O)c2cc(NC(=O)NC(C)C)ccc2OC[C@H](C)N(Cc2ccccc2)C[C@H]1C,-0.1,-0.4,2.2,7.9
CCOc1ncccc1C(=O)N1CCCSC1=Nc1ccc(C(C)=O)cc1,43.4*,2.2,-0.3,-3.0
CCOC(=O)C1CCN(C(=O)COC(=O)/C=C/c2ccc([N+](=O)[O-])cc2)CC1,0.1,0.5,-2.8,2.4
O=C(N/N=C/C=C/c1ccccc1)c1cccc(Br)c1,1.4*,1.1,-1.0,-3.3
CCCn1c(SCC(=O)NC(=O)NC(C)(C)C)n[nH]c1=O,43.2*,-7.0,/,0.1
CN1N=C(N)c2cn(C3OC(COP(=O)(O)O)C(O)C3O)c3ncnc1c23 (stereo not given),-0.8,-0.1,46.0*,0.0
